ARNT-TACC3 inh: disrupts binding between human ARNT and TACC3. inhibition, % at 9.99 µM. 390,000 tested, 0.66% active. Q9Y6A5. AlphaScreen His-ARNT PAS-B/GST-TACC3 binding, luminescence; TACC3 fragment carries E629A point mutation;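 active means mean inhibition of replicates at least 50% and at least half of replicates each reaching 50%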;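 further: 0% = complete ARNT plus TACC3 wells and 100% = ARNT alone without TACC3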
HSF1 inh: HSF1 inhibition | NIH3T3-HGL HSE-luciferase, MG132-induced, luminescence 8 h; active compounds read low | activity change, negative = inhibition, % at 7.5 µM (by protocol) | 300,000 tested, 0.77% active;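 active means more than half of replicate wells show activity change below -50%, luminescence cut by over half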;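 further: luciferase reports HSF-1 transcriptional activity via heat shock element; 0% = median of DMSO wells and -100% = zero luminescence signal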
HSP90 inh: inhibitors of HSP90 luciferase refolding in rabbit reticulocyte lysate; 290,000 tested, 0.91% active; luciferase refolding luminescence, 3 h; AID 1789; inhibition, % at 5.6 µM;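 active means inhibition above the screen-wide mean plus 3 SD, computed separately per campaign, cut at about 16% in these data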;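 further: 0% = DMSO wells and 100% = 60 µM geldanamycin wells; inhibitors lower the luminescence because luciferase stays unfolded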
HSF1 activator: increases HSF-1 driven luciferase reporter signal | activation, % at 9 µM | 300,000 tested, 1.7% active | NIH3T3-HGL HSF-1 luciferase reporter, MG132, 8 h; 100% = twice DMSO control signal | AID 504408;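 active means mean replicate activation of at least 50% with a set share of replicates each reaching 50%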;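 further: 0% = median of the neutral control wells and 100% = twice that signal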
HIF act: HIF pathway transcriptional activation; 300,000 tested, 0.32% active; U2OS HRE-luciferase reporter, luminescence; normalized: DMSO 0%, desferrioxamine 100%; activation, % at 7.5 µM (by protocol);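 active means mean activation of at least 10% of the iron chelator positive control signal, with at least half of replicates also reaching 10%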
HSP90 confirm: confirmation of HSP90 inhibitors | shares compounds with HSP90 inh | rabbit reticulocyte lysate, luciferase refolding luminescence, 3 h | inhibition, % at 5.9 µM | 2,300 tested, 64% active; in the data active means inhibition above about 18%;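 further: 0% = vehicle wells and 100% = reference inhibitor wells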
FLuc counter: counter-screen for HSP90 inhibitors: inhibitors of firefly luciferase; shares compounds with HSP90 inh; purified native firefly luciferase, luminescence; inhibition, % at 5.9 µM; 2,300 tested, 48% active;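 active means inhibition above the mean inhibition of all tested sample wells plus 3 SD, cut at about 10% in these data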;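 further: 0% = DMSO with luciferase and 100% = wells lacking luciferase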
Target sequence (P08659 whole entry, looked up): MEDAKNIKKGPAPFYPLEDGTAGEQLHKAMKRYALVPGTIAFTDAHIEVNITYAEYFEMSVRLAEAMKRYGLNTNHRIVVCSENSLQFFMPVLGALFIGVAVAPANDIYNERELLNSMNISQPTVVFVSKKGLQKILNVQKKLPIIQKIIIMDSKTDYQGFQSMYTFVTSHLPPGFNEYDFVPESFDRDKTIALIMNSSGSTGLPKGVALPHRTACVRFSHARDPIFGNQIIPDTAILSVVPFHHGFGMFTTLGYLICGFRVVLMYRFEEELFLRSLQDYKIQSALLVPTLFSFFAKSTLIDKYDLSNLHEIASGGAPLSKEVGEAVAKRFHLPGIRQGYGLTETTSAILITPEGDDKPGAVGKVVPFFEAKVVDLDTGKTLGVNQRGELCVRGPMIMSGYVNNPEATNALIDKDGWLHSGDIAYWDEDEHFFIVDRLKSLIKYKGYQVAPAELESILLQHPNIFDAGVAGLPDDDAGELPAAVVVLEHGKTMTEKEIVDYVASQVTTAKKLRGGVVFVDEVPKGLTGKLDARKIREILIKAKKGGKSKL
ARNT Alpha ctr-1: interferes with AlphaScreen signal, flagging false ARNT-TACC3 hits; AC50, µM (doses to about 68 µM), for inactives: at the highest dose activity change, negative = signal decrease; shares compounds with ARNT-TACC3 inh; His-ARNT PASB-GST AlphaScreen artifact counter-screen, luminescence; 1,200 tested, 50% active;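 active means every separate test run was called active for a drop in luminescence, with AC50 within twice the top valid dose, actives reach about 71 µM in these data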
ARNT Alpha ctr-2: counter-screen for ARNT-TACC3 inhibitors: AlphaScreen artifacts. shares compounds with ARNT-TACC3 inh. Dual-tagged His-ARNT PASB-GST AlphaScreen artifact counter-screen. AC50, µM. 45 tested, 70% active;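 active means luminescence drop, with half-maximal potency fitted within twice the sample's top valid dose, cut at about 70 µM in these data; inactive means the rest, including signal moving the wrong way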
The depositor's hits bear a star; i = inactive; nt = no result shown. A selection: hits, their analogues and other compounds. The true share with any hit is near 3.1%.

SMILES	ARNT-TACC3 inh	HSF1 inh	HSP90 inh	HSF1 activator	HIF act	HSP90 confirm	FLuc counter	others
COC(=O)[C@@H]1[C@@H](CO)[C@@H]2Cn3c(ccc(-c4cccc(OC)c4)c3=O)[C@H]1N2C(=O)c1cnccn1	-5.8	nt	nt	nt	nt	nt	nt
Cc1ccc(OCCOc2cccc(C=C3C(=O)NC(=O)NC3=O)c2)c(C)c1	-8.1	-10.2	23.4*	8.3	-2.1	39.3*	17.0*
COc1ccccc1-n1c(-c2ccccc2)nc2ccccc2c1=O	-13.9	-2.9	-2.0	6.0	-5.5	nt	nt
N#Cc1cccc(-c2ccc([C@H]3[C@H]4CN(C(=O)Cc5ccncc5)CCCCN4[C@H]3CO)cc2)c1	9.5	nt	nt	nt	nt	nt	nt
FC(F)(F)c1ccc(CNCCc2c[nH]c3ccccc23)cc1	-1.4	3.7	-2.2	2.8	-1.5	nt	nt
Cc1nc2c(=O)n(C)c(=O)nc-2n(C)n1	19.1	-93.9*	77.8*	-94.6	-5.0	79.9*	83.5*
Clc1cccc(CNCCc2c[nH]c3ccccc23)c1	51.6*	-8.4	-1.2	-9.0	1.2	nt	nt	ARNT Alpha ctr-1=-6.7%
COc1ccc(N/N=C/c2c(O)n(-c3cccc(C)c3)c(=O)[nH]c2=O)cc1	35.8	5.1	8.1	-8.1	0.3	nt	nt
C/C=C/c1ccc([C@H]2[C@@H](CO)N3CCCCN(C(=O)Cc4ccncc4)C[C@@H]23)cc1	-2.9	nt	nt	nt	nt	nt	nt
COC(=O)[C@H]1[C@H](CO)[C@H]2Cn3c(ccc(-c4cccc(OC)c4)c3=O)[C@@H]1N2C(=O)c1cnccn1	2.8	nt	nt	nt	nt	nt	nt
CCOC(=O)c1c(NS(=O)(=O)c2ccccc2)n(CCCOC)c2nc3ccccc3nc12	7.9	9.2	22.2*	11.9	454.7*	6.7	-4.2
CCOc1cc(/C=C2\C(=O)NC(=O)N(CCc3ccc(F)cc3)C2=O)ccc1O	5.8	-1.8	38.0*	-3.1	-0.3	6.7	7.8
Cc1ccccc1-n1c(O)c(/C=N/NC(=O)c2ccccc2O)c(=O)[nH]c1=S	57.1*	-54.9*	21.3*	-64.1	0.6	51.7*	48.5*
O=C(Cc1ccccn1)N1CCCCN2[C@H](CO)[C@@H](c3ccc(C#Cc4ccccc4)cc3)[C@H]2C1	14.5	nt	nt	nt	nt	nt	nt
CN(C)C(Cc1ccccc1)C(=O)c1ccccc1 (configuration not stated)	0.4	0.1	-4.2	9.0	1.3	nt	nt
COc1ccccc1-n1c(-c2cccs2)nc2ccccc2c1=O	-1.8	4.6	17.3*	7.8	0.0	-0.2	-10.4
CCn1nc(-c2cccnc2)nc2c(=O)n(C)c(=O)nc1-2	nt	nt	nt	nt	nt	nt	nt	ARNT Alpha ctr-2=i
CCCCNC(=O)c1c(N)n(CCCOC)c2nc3ccccc3nc12	-51.4	5.2	7.8	12.8	-0.2	nt	nt
COCCCn1c(N)c(C(=O)OCCOC)c2nc3ccccc3nc21	4.0	1.1	22.1*	16.0	0.2	-2.0	-4.1
O=C(O)[C@H]1[C@H](CO)[C@H]2Cn3c(ccc(-c4ccc(F)cc4)c3=O)[C@@H]1N2CC1CCCCC1	0.7	nt	nt	nt	nt	nt	nt
CCCCCn1c(NC(=O)c2ccco2)c(C(=O)OCC)c2nc3ccccc3nc21	nt	17.6	4.6	40.0	-0.3	nt	nt
O=C(Cc1ccccc1)N1CCCCN2[C@H](CO)[C@@H](c3ccc(C#Cc4ccccc4)cc3)[C@H]2C1	-20.0	nt	nt	nt	nt	nt	nt
O=C(Nc1ccc(Cl)cc1)O/N=C(\c1ccccc1)c1ccccn1	50.2*	4.9	-0.5	-5.8	2.7	nt	nt	ARNT Alpha ctr-1=-37.9%
Nc1ccccc1N=Cc1c(O)n(CCC2=CCCCC2)c(=O)[nH]c1=O	-3.2	-13.3	2.4	-34.5	1.0	nt	nt
CC(C)(C)c1ccc(O)c(N=Cc2c(O)ccc3ccccc23)c1	4.4	10.1	29.8*	-10.0	3.9	30.2*	-5.6
SMILES	ARNT-TACC3 inh	HSF1 inh	HSP90 inh	HSF1 activator	HIF act	HSP90 confirm	FLuc counter	others
CN1CCN2c3ccc(N)cc3CC3(C(=O)NC(=O)NC3=O)C2C1 (configuration not stated)	nt	-12.8	20.2*	-4.0	0.2	-1.2	-15.3
COc1ccc(N/N=C/c2c(O)n(-c3ccc(C)c(C)c3)c(=O)[nH]c2=O)cc1	29.2	-5.2	18.9*	-23.5	-0.1	28.9*	-5.8
COC(=O)[C@@H]1[C@@H](CO)[C@@H]2Cn3c(ccc(-c4ccccc4F)c3=O)[C@H]1N2Cc1ccncc1	29.0	nt	nt	nt	nt	nt	nt
CC1CN(c2ccc([N+](=O)[O-])c3cccnc23)CC(C)N1 (configuration not stated)	59.4*	3.1	-2.0	-12.4	-0.2	nt	nt	ARNT Alpha ctr-1=-3.7%
N#Cc1cccc(-c2ccc([C@H]3[C@H]4CN(C(=O)Cc5ccccc5)CCCCN4[C@H]3CO)cc2)c1	5.0	nt	nt	nt	nt	nt	nt
CN1CCN(c2cccc3c2C(=O)c2ccccc2C3=O)CC1	4.0	-24.6	19.0*	-18.4	-0.3	20.2*	1.5
CNC(=O)Oc1ccc(-c2cn3cc(C)ccc3n2)cc1	nt	2.2	55.7*	1.7	-2.2	67.9*	51.7*
CCOP(=O)(OCC)C(Cc1ccccc1)NC(C)=O (configuration not stated)	-0.7	-3.2	-7.5	-3.5	0.1	nt	nt
CCN(CCCl)c1cc(CN(C)C)cc(NC(=O)c2ccc(C(=O)Nc3cc(CN(C)C)cc(N(CC)CCCl)c3)cc2)c1	53.8*	nt	nt	nt	nt	nt	nt	ARNT Alpha ctr-1=4.28µM*
CCOC(=O)c1c(C)[nH]c(C)c1C(=O)C(Cc1ccccc1)N(C)C (configuration not stated)	-4.8	-1.4	22.1*	-11.0	-0.2	-0.9	-5.9
CN(C)CC#Cc1ccc([C@@H]2[C@H]3CN(C(=O)Cc4ccccn4)CCCCN3[C@H]2CO)cc1	4.6	nt	nt	nt	nt	nt	nt
CCOc1cc(C=C2C(=O)NC(=O)NC2=O)ccc1OS(=O)(=O)c1ccccc1	3.0	-2.6	3.8	-7.8	0.0	nt	nt
O=C1CC(c2cccnc2)=NN1c1ccccc1	4.1	-0.8	28.1*	6.8	-1.1	3.1	0.1
O=C(NCC(c1cccnc1)N1CCOCC1)Oc1ccccc1 (configuration not stated)	-3.5	14.5	-1.9	6.5	-0.8	nt	nt
COC(=O)[C@@H]1[C@@H](CO)[C@@H]2Cn3c(ccc(-c4cccc(F)c4)c3=O)[C@H]1N2Cc1ccncc1	-12.5	nt	nt	nt	nt	nt	nt
O=C(N/N=C/c1c(O)n(CCC2=CCCCC2)c(=O)[nH]c1=O)c1ccccc1	50.6*	-5.1	-2.5	16.4	1.0	nt	nt	ARNT Alpha ctr-1=-16.0%
CCOP(=S)(NN(Cc1ccccc1)C(=O)c1ccccc1)OCC	-4.1	8.1	42.3*	22.1	-0.9	5.0	-0.2

High-throughput results as filed in PubChem BioAssay.
